Screens as filed in PubChem BioAssay.
An excerpt weighted towards active compounds, which were near 1.9% of everything screened.
PTHR1 ag: agonists of human PTHR1 parathyroid hormone receptor | Q03431 | HEK293 GP2 PTHR1 cells, GloSensor cAMP luminescence, 1 h | Potency, µM (titrated, usually from 115 µM), inactives show top-dose activation, usual class: activators | 410,000 tested, 0.075% active; further: potency means the concentration at half of the fitted maximal effect; nearly all actives have a fitted effect of over 55% in size
Target sequence (Q03431 whole entry, looked up): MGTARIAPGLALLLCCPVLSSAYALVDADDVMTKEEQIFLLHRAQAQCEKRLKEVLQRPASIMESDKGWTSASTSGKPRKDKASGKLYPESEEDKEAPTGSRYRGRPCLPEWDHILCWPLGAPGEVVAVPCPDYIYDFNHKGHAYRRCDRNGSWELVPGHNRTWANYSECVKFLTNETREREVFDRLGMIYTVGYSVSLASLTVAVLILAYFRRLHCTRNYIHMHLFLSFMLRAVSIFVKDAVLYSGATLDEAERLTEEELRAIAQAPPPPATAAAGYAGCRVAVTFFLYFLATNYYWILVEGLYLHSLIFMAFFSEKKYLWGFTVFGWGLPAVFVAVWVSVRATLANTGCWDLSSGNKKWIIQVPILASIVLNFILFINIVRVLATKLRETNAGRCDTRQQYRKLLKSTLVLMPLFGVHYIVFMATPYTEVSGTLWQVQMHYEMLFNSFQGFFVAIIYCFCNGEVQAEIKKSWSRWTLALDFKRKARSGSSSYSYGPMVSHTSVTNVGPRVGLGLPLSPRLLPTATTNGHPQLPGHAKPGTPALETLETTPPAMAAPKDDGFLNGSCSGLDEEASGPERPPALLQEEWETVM
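HEK-293-derived GP2 cells expressing PTHR1 and a GloSensor cAMP reporter, 3,000/well, plated overnight, given luciferin plus IBMX (each 0.5 mM as added) for 1 h at 37 °C, then compound for 1 h at 37 °C. Luminescence was read after 15 min at room temperature.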
TDP43 rescue: TDP-43 toxicity inhibition in yeast; TDP-43 expressing yeast growth rescue, BacTiter-Glo, 24 h; 410,000 tested, 1.8% active; AID 652104; Potency, µM (doses to about 46.1 µM), for inactives: at the highest dose growth rescue (activation), usual class: activators; further: potency means the concentration at half of the fitted maximal effect; % of control where 0% means no effect; nearly all actives have a fitted effect of over 50% in size
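Growth rescue of TDP-43-toxic yeast measured as ATP luminescence (BacTiter-Glo). Cells grown to mid-log in raffinose, induced in galactose at OD600=0.02, exposed to compound 24 hr at 30 deg C.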
aSyn rescue: rescues yeast growth from alpha-synuclein toxicity | Potency, µM (highest dose often 46.1 µM), inactives show top-dose growth rescue (activation), actives largely listed as activators | Yeast expressing alpha-synuclein, growth rescue, BacTiter-Glo, 24 h | 370,000 tested, 0.14% active | AID 652106; further: potency means the concentration at half of the fitted maximal effect; % of control where 0% means no effect; nearly all actives have a fitted effect of over 65% in size
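Rescue of yeast growth: cells expressing toxic alpha-synuclein, induced in galactose at OD600 0.02, incubated with compound 24 h at 30 C. ATP luminescence quantified growth; inhibitors of toxicity appear as activators.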
LDHA inh: LDHA (human) enzyme inhibition; P00338; purified LDHA, NADH/diaphorase-resazurin fluorescence; active compounds read low; activity change, % (values are at about 110 or 230 µM); 480,000 tested, 0.15% active; AID 1347041; in the data active means activity change below about -30%; inconclusive means mostly about -25% to -30%;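 further: plate controls were DMSO wells for no effect and wells without enzyme for full effect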
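Remaining NADH was detected by diaphorase (0.133 mg/mL) converting 37 µM resazurin to fluorescent resorufin, read at 0 and 20 minutes. The preceding 5-minute room-temperature reaction used 2 nM LDHA, 0.2 mM sodium pyruvate and 0.06 mM NADH at pH 7.4.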
FUS yeast rescue: FUS proteinopathy suppression in yeast; S. cerevisiae FUS-expressing, growth rescue, OD600, 24 h; Potency, µM (series often up to 76.6 µM), most hits filed as activators; 390,000 tested, 0.24% active; AID 1347120;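 further: potency means the concentration at half of the fitted maximal effect; plate controls were DMSO vehicle for no effect and reference control for full effect; nearly all actives have a fitted effect of over 55% in size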
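Absorbance at 600 nm, taken 24hr after compound addition, measured rescue of FUS-yeast growth at 30C. Induction used 2% galactose with seeding at OD 0.005. Controls: CP55940 from 92uM final, DMSO only.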
Abeta yeast res: A-beta toxicity reversal in yeast | yeast expressing A-beta42, growth rescue, OD600, 48 h; response scale: 0% DMSO, 100% iron-clioquinol control | Potency, µM (highest dose often 46.1 µM), most hits filed as activators | 410,000 tested, 0.063% active | AID 1347071; further: potency means the concentration at half of the fitted maximal effect; nearly all actives have a fitted effect of over 55% in size
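Yeast growth medium received pinned compounds, then yeast cells expressing toxic A-beta were added; plates incubated at 30 C for 48 hr. Growth read as absorbance at 600 nm, normalized to DMSO and equimolar FeCl3 plus clioquinol controls.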
The depositor's hits bear a star; i = inactive; ? = inconclusive; / = no result shown; [ ] = dose if it differs, or a comment. Unless noted, the call rests on the fitted dose curve; in most records, active means well fitted curve in the direction sought with a large enough effect; inconclusive means small, poorly fitted or top-dose-only effect, or another doubt; inactive means no such curve, though single readings can be large; an effect the other way counts as inactive or inconclusive.

SMILES	PTHR1 ag	TDP43 rescue	aSyn rescue	LDHA inh	FUS yeast rescue	Abeta yeast res
O=C(NC(=S)Nc1ccc(F)c(Cl)c1)C1CC1	-27%	3.2µM*	-13%	-9	i	?
O=C1Cc2ccccc2C(=O)N1	-20%	22µM*	-8%	15	i	i
CCCCn1c(=O)[nH]c(=O)c2c1nc(-c1csnn1)n2CCC(C)C	/	/	/	-14	/	/
CN=c1scc(C)n1/N=C/c1cc(Br)c(O)c(OC)c1	-4%	11µM*	-2%	-3	i	i
Cc1c(C(=O)NCc2ccc3c(c2)OCCO3)sc(=O)n1Cc1ccc2c(c1)OCO2	i	?	-1%	-3	?	i
COc1ccccc1C(=O)Nc1nsc(-c2ccccc2)n1	-20%	13µM*	-6%	-3	i	i
Cc1ccc(Cl)cc1-n1ncc2c(Nc3cccc4c3CCCC4)ncnc21	/	/	/	24	/	/
O=C(CCCn1c(=O)c2cccn2c2ccccc21)NCCc1ccc(Cl)cc1	-33%	25µM*	/	-4	i	?
COc1ccc(-c2nsc3c2NC(=O)CC3c2cc(OC)c3c(c2OC)OCO3)cc1 (stereo not given)	/	/	/	6	/	/
CCNC1=C(Cl)C(=O)c2ccccc2C1=O	-28%[57.5 µM]	13µM*	3%	7	i	i
O=C(NCc1ccccc1)c1nc2ccccc2s1	i	22µM*	-19%	-5	i	i
O=C1C=C(c2cccc(Cl)c2)C[C@@H](c2ccc(Cl)cc2)C1	i	0%	3%	-4	?	i
COc1ccc(O)c(/C=N/Nc2nc(Nc3ccccc3)nc(-n3nc(C)cc3C)n2)c1	-6%	22µM*	8%	4	i	?
Cc1ccc(S(=O)(=O)C(CNS(=O)(=O)c2ccc(F)c(C(F)(F)F)c2)c2ccco2)cc1 (stereo not given)	-25%	4µM*	/	0	i	i
COc1ccc(NC(=O)NCc2ccncc2)c(OC)c1	0%	-15%	/	0	i	i
COCCNC(=O)c1cc2sccc2n1C	0%	15%	-8%	-10	i	i
CCOc1ccc(C(C)=O)cc1CN(C)Cc1ccc(C)cc1	/	/	/	4	/	/
CCCCOc1ccc(C#N)cc1OCC	/	/	/	27	/	/
O=C(NC1CCc2ccccc21)C1Cc2ccccc2O1 (stereo not given)	/	/	/	-1	/	/
COc1ccccc1/C=N/NC(=O)c1ccccc1Cl	-32%	-9%	-2%	-6	i	i
Cn1ncc(S(=O)(=O)Cc2ccccc2)c(Cl)c1=O	i	?	?	-7	i	i
CC(C)(Cc1cc(CC(C)(C)C(=O)O)cc(C(C)(C)C)c1)C(=O)O	i	35µM*	3%	-6	i	i
Oc1ccc(Br)cc1-c1nc2cnccn2c1NC1CCCC1	-41%	22µM*	11%	0	i	i
O=C(CC(=O)c1ccccc1O)c1cccc(F)c1	-42%	-24%	13µM*	-2	/	i
CCC(C(=O)Nc1cc(OC)cc(OC)c1)n1nc(-c2ccc(C)c(C)c2)ccc1=O (stereo not given)	i	28µM*	/	2	?	?
SMILES	PTHR1 ag	TDP43 rescue	aSyn rescue	LDHA inh	FUS yeast rescue	Abeta yeast res
COc1ccc(C(O)c2nc(-c3cccc(F)c3)cs2)cc1 (stereo not given)	-27%	14µM*	?	-1	i	i
COc1ccc([N+](=O)[O-])cc1NC(=O)CCS(=O)(=O)c1ccc(Br)cc1	-8%	-15%	-2%	-13	i	i
CCOc1ccc(NC(=O)CC2C(=O)N(c3ccc(OC)cc3)C(=O)N2C2CCCCC2)cc1 (stereo not given)	7%	-12%	/	0	40µM*	i
COc1cc(OC)cc(C2Nc3ccccc3C(=O)N2C2CC2)c1 (stereo not given)	/	/	/	5	/	/
CCOc1ccccc1C(=O)NC1(C(F)(F)F)C(=O)Nc2c1c(=O)[nH]c(=O)n2Cc1ccccc1 (stereo not given)	/	/	/	-3	/	/
Clc1ccc(CSc2nnc(-c3ccncc3)o2)cc1	-24%	6.3µM*	/	0	i	i
COc1ccc(N2CCN(C(=O)Cn3ncc4c3-c3cc(C)ccc3OC4)CC2)cc1	-13%	6%	/	4	i	i
Cc1cc(C)n(-c2nc3c(c(=O)n(C)c(=O)n3C)n2Cc2ccccc2Cl)n1	/	/	/	-1	/	/
COc1ccc([C@H]2CC(=O)C=C(c3ccc(Cl)c(C(F)(F)F)c3)C2)cc1OC	i	16µM*	0%	1	?	i
COc1cnc(-c2ccccn2)nc1Sc1ccc(Cl)cc1	i	14µM*	-6%	2	i	?
COc1cc(C=CC(=O)c2ccccc2)cc(OC)c1OC	-94%	14µM*	?	0	i	i
O=C1c2ccccc2NC(c2ccc(Cl)cc2Cl)N1Cc1ccccc1 (stereo not given)	-3%	13%	5%	5	i	i
S=C(N/N=C/c1ccc2ncccc2c1)Nc1ccccc1	i	13µM*	5%	-5	i	?
O=[N+]([O-])c1ccc(N/N=C2\CC3CC=CC23)cc1 (stereo not given)	-94%	21%	2%	-1	i	i
